Screening data: PubChem, The Scripps Research Institute Molecular Screening Center
Compounds with a hit are over-represented: about 3.4% of the library has one in this group of screens.
FBW7 activator: activators of human E3 ligase FBW7; AID 1259310; 650,000 tested, 0.13% active; Q969H0; normalized activity (activation), % at 26.1 µM; AlphaScreen FBW7–phospho-cyclin E peptide binding, activator screen; in the data active = normalized activity above about 1.9%;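 also: purified mutant Fbw7 with reduced substrate affinity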
GPR151 ag: human GPR151 activation; activation, % at 11.2 µM; 650,000 tested, 1% active; Q8TDV0; PathHunter beta-arrestin GPR151 cells, luminescence; in the data active = activation above about 4.9%;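 also: 0% = median of compound wells and 100% = cells with positive control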
TEAD-YAP inh: TEAD-YAP interaction inhibition. inhibition, % at 9.12 µM. 640,000 tested, 1.4% active. AID 1259422. HEK-TIYL cells, TEAD-Gal4/YAP UAS-luciferase luminescence; in the data active = inhibition above about 32%;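 also: 0% = median of test compound wells and 100% = reference inhibitor wells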
MITF primary: blocks human microphthalmia-associated transcription factor. O75030. AlphaScreen MITF homodimerization, bead proximity signal. inhibition, % at 2.6 µM. 650,000 tested, 0.91% active. AID 1259374; in the data active = inhibition above about 50%;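 also: 0% = vehicle wells with protein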
GPR151 confirm: confirmation of human GPR151 activators. shares compounds with GPR151 ag. GPR151 PathHunter beta-arrestin cells, luminescence, 90 min; % of EA-reagent control over plate median. activation, % at 11.2 µM. 6,700 tested, under 10 active;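 active = mean percent activation across replicates above the confirmation screen cutoff of 4.91%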
GPR119 ag: counter-screen for GPR151 activators: effect on human GPR119; AID 1508611; activation, % at 11.2 µM; GPR119 PathHunter beta-arrestin cells, luminescence, 90 min; 0 = compound-well median, 100 = enzyme-acceptor control; shares compounds with GPR151 ag; 6,700 tested, 0.3% active;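 active = mean percent activation in the counterscreen above 29.09%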;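 also: counterscreen on off-target GPR119 to flag nonselective hits from the GPR151 activator screen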
An asterisk follows results filed as active; ! = not active in a repeat.

For Cc1ccc(NC(=O)c2nn3c(c2Br)NC(c2cccs2)CC3C(F)(F)F)cc1C (stereo not drawn) the results were FBW7 activator 0.1, GPR151 ag 7.1*, TEAD-YAP inh -1.3, MITF primary -0.2, GPR151 confirm 0.1 and GPR119 ag -0.1.
CC(C)=C/C(C)=N/Nc1ccc(S(N)(=O)=O)cc1[N+](=O)[O-] was read as FBW7 activator -0.3, GPR151 ag 4.9*, TEAD-YAP inh 4.2, MITF primary -2.8, GPR151 confirm -0.7 and GPR119 ag -8.7.
O=C(c1c[nH]c2ccc(S(=O)(=O)N3CCCCCC3)cc2c1=O)N1CCOCC1 was read as FBW7 activator -0.1, GPR151 ag 10.8*, TEAD-YAP inh 1.4, MITF primary 13.8, GPR151 confirm -0.1 and GPR119 ag 4.4.
CCOc1ccc(NC(=O)CSc2nc3ccccc3c(=O)n2NC(=O)c2ccccc2)cc1 was read as FBW7 activator 0.2, GPR151 ag -2.0, TEAD-YAP inh 2.3 and MITF primary -31.5.
O=C(CCC(=O)Nc1ccc(I)cc1)N/N=C/c1ccc(F)cc1 was read as FBW7 activator -0.2, GPR151 ag 6.6*, TEAD-YAP inh 0.7, MITF primary 5.4, GPR151 confirm -1.2 and GPR119 ag -13.9.
Screening CN(c1ccccc1)S(=O)(=O)c1ccc(C(=O)Nc2ccc(-c3nc4ccccc4[nH]3)cc2)cc1 returned FBW7 activator 1.0, GPR151 ag 1.1, TEAD-YAP inh -6.2 and MITF primary 6.8.
For CN1CCC(=C2c3ccccc3C=Cc3ccccc32)CC1 the results were FBW7 activator -0.1, GPR151 ag 5.3*!, TEAD-YAP inh -10.8, MITF primary -15.1, GPR151 confirm 0.2 and GPR119 ag -5.8.
`O=c1c(Nc2ccc(F)c(Cl)c2)c(-c2ccccc2)c1=O` gave FBW7 activator 0.1, GPR151 ag 2.4, TEAD-YAP inh -3.1 and MITF primary 5.3.
For COc1ccc(OC)c(C2NC(=O)NC(C)=C2C(=O)Nc2ccc(Br)cc2)c1 (stereo not drawn) the results were FBW7 activator 0.1, GPR151 ag 0.1, TEAD-YAP inh -1.7 and MITF primary -8.1.
Screening O=C(COc1ccc(/C=C2/NC(=O)N(c3ccccc3)C2=O)cc1Cl)Nc1ccccc1 returned FBW7 activator 0.1, GPR151 ag 9.0*, TEAD-YAP inh -11.5, MITF primary -6.0, GPR151 confirm -0.6 and GPR119 ag -14.1.
COc1cc(C2Nc3ccccc3NC3=C2C(=O)CC(c2ccc4c(c2)OCO4)C3)ccc1OC(C)=O (stereo not drawn) was read as FBW7 activator -0.1, GPR151 ag 17.4*, TEAD-YAP inh -7.8, MITF primary -8.2, GPR151 confirm 1.5 and GPR119 ag 15.5.
`COc1ccc(N2C(=O)NC(=O)/C(=C\c3ccc(O)c([N+](=O)[O-])c3)C2=O)cc1` gave FBW7 activator 0.1, GPR151 ag 5.8*, TEAD-YAP inh 3.1, MITF primary 22.0, GPR151 confirm -0.5 and GPR119 ag -5.3.
For CCOc1cnc(C(=O)NNC(=O)c2ccc(S(=O)(=O)N(C)C)cc2)o1 the results were FBW7 activator 0.1, GPR151 ag 6.0*, TEAD-YAP inh 1.2, MITF primary -6.0, GPR151 confirm 0.5 and GPR119 ag -3.9.
CCc1[nH]n2c(=O)c(Cl)c(C)nc2c1-c1cccs1 was read as FBW7 activator 0.0, GPR151 ag 7.3*, TEAD-YAP inh 8.0, MITF primary 2.3, GPR151 confirm 0.1 and GPR119 ag 7.5.
Screening CCCCNc1c([N+](=O)[O-])c(=O)oc2ccccc12 returned FBW7 activator -0.2, GPR151 ag -0.8, TEAD-YAP inh 7.0 and MITF primary -4.1.
`CCCC(=O)Nc1ccc(Oc2ccc3c(c2)C(=O)NC3=O)cc1` gave FBW7 activator 0.0, GPR151 ag -1.4, TEAD-YAP inh -6.1 and MITF primary 15.5.
For Cc1ccc(S(=O)(=O)Nc2c(C)cc(O)c(S(=O)(=O)c3ccc(C)cc3)c2C)cc1 the results were FBW7 activator 0.5, GPR151 ag -1.2, TEAD-YAP inh 3.3 and MITF primary 3.5.
CN(C)S(=O)(=O)c1ccc(Cl)c(NC(=O)CN2CCNC(=O)C2)c1 was read as FBW7 activator 0.2, GPR151 ag 5.2*, TEAD-YAP inh -7.6, MITF primary -14.1, GPR151 confirm 0.4 and GPR119 ag 7.1.
`O=C(N/N=C/c1ccncc1)c1cc(Br)ccc1OCc1ccccc1` gave FBW7 activator 0.0, GPR151 ag 5.1*, TEAD-YAP inh -5.0, MITF primary 14.8, GPR151 confirm 0.5 and GPR119 ag -1.8.
For CC(C)(C)NCC(=O)Nc1c2c(nc3c1CCC3)CCC2 the results were FBW7 activator -0.2, GPR151 ag 1.0, TEAD-YAP inh -1.2 and MITF primary -1.5.
`COc1ccccc1N1CCN(C2CCCN(Cc3ccccc3O)C2)CC1` (stereo not drawn) gave FBW7 activator -0.1, GPR151 ag 8.0*, TEAD-YAP inh 8.4, MITF primary 13.4, GPR151 confirm 0.0 and GPR119 ag 1.6.
CCC(C)NC(=O)CSc1ncccc1C(=O)O (stereo not drawn) was read as FBW7 activator 0.1, GPR151 ag 5.1*, TEAD-YAP inh 8.8, MITF primary 6.8, GPR151 confirm 0.6 and GPR119 ag -3.4.
COc1ccc([N+](=O)[O-])cc1C1=N/C(=C\c2sccc2C)C(=O)O1 was read as FBW7 activator 0.0, GPR151 ag -2.2, TEAD-YAP inh -5.4 and MITF primary -4.4.
`COc1ccc2c(c1)c(CC(=O)Nc1nnc(C)o1)c(C)n2C(=O)c1ccc(Cl)cc1` gave FBW7 activator -0.4, GPR151 ag 5.7*, TEAD-YAP inh 8.7, MITF primary 12.8, GPR151 confirm 1.0 and GPR119 ag 1.9.
Screening O=C(O)C1CCN(Cc2ccccn2)CC1 returned FBW7 activator -0.2, GPR151 ag 0.6, TEAD-YAP inh 0.4 and MITF primary -5.3.
For CCC(Sc1nc2cc3c(cc2c(=O)n1CCCCCC(=O)NCc1ccc(OC)cc1)OCO3)C(=O)NCc1ccco1 (stereo not drawn) the results were FBW7 activator 0.0, GPR151 ag 5.0*, TEAD-YAP inh 0.0, MITF primary 0.1, GPR151 confirm -0.6 and GPR119 ag -3.0.
`CCN1/C(=C/C=C/c2cc[n+](CC)c3ccccc23)C=Cc2ccccc21` gave FBW7 activator 0.2, GPR151 ag 0.0, TEAD-YAP inh 8.8 and MITF primary 5.2.
`COc1cc(CN2CCOCC2)cc(OC)c1` gave FBW7 activator -0.1, GPR151 ag -0.8, TEAD-YAP inh 4.1 and MITF primary 42.2.
`O=C(CCl)Nc1ccc2c(c1)OCCCO2` gave FBW7 activator 0.2, GPR151 ag -0.4, TEAD-YAP inh 5.1 and MITF primary 10.3.
